Sampled rows, rich in hits. Any-hit rate of the full collection: about 2.3%.
ID4 binder = ID4 (human) binding; small molecule microarray, Flag-ID4 binding, fluorescence F/B; calls only; 31,000 tested, 1.2% active; call rule not given here;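 also: a binder raises fluorescence above local background on the spot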
Target sequence (P47928 whole entry, looked up): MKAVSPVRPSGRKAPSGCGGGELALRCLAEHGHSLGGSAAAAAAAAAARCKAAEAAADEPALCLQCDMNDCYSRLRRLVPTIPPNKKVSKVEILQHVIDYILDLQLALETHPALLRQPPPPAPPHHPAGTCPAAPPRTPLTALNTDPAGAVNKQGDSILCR
mut p53 react = re-activators of the mutant p53 pathway; activation, % at 9.98 µM; 28,000 tested, 1.5% active; AID 624151; SW480 PUMA-promoter luciferase, p53 mutant reactivation; in the data active = activation above about 52%
Hits are given with their value; . = inactive; / = not tested or not shown; + = active, no number.

SMILES	ID4 binder	mut p53 react
C[C@@H]1CN([C@H](C)CO)C(=O)c2cc(C#Cc3ccccc3)cnc2O[C@H]1CN(C)C(=O)CN(C)C	.	/
CCOC(=O)c1cccc(NC(=O)COc2ccc(Br)cc2)c1	.	.
O=C(O)c1ccccc1Nc1nc(N2CCOCC2)nc(N2CCOCC2)n1	.	56
CNC[C@@H]1OCCCC[C@@H](C)Oc2ccc(NS(=O)(=O)c3cn(C)cn3)cc2C(=O)N([C@@H](C)CO)C[C@@H]1C	.	.
Cc1ccc(N(Cc2cc3ccccc3[nH]c2=O)C(=O)c2cccnc2)cc1	.	.
CC(Oc1ccccc1F)C(=O)Nc1ccccc1[N+](=O)[O-] (stereo unspecified)	.	57
CC(=O)Nc1ccc(C(=O)Nc2ccc(OCC(=O)O)cc2)cc1	.	.
Cc1cc(C)cc(OCC(=O)Nc2cc(-c3nc4cc(Cl)ccc4o3)ccc2C)c1	.	.
CNC[C@@H]1OCCCC[C@H](C)Oc2ccc(NS(=O)(=O)c3cn(C)cn3)cc2C(=O)N([C@@H](C)CO)C[C@@H]1C	+	.
COc1ccccc1NC(=O)c1ccc(CSc2nnnn2-c2ccccc2)cc1	.	.
C[C@H]1CN([C@@H](C)CO)C(=O)c2cc(/C=C/c3ccccc3)cnc2O[C@H]1CN(C)C(=O)Nc1ccccc1F	/	.
COc1cccc(C(=O)NC(NCC2CCCO2)(C(F)(F)F)C(F)(F)F)c1 (stereo unspecified)	.	.
CC(C)Cc1ccc(/C=C/C(=O)N2CCOCC2)cc1	.	81
CNC[C@@H]1Oc2ccc(NS(C)(=O)=O)cc2CC(=O)N([C@@H](C)CO)C[C@@H]1C	+	.
C[C@@H]1CN([C@H](C)CO)C(=O)Cc2cc(NS(=O)(=O)c3ccccc3)ccc2O[C@H]1CN(C)C(=O)Nc1ccccc1	.	.
O=C(CSc1nnc(-c2cccnc2)n1-c1ccccc1)N1CCc2ccccc21	.	.
COC(=O)c1c(NC(=O)CSc2nnc3ccccn23)sc(C)c1C	+	.
Cc1noc(C)c1NC(=O)N(C)C[C@@H]1OCCCC[C@@H](C)Oc2ccc(NS(=O)(=O)c3cccs3)cc2C(=O)N([C@H](C)CO)C[C@H]1C	+	.
O=C(COc1ccc([N+](=O)[O-])cc1)Nc1ccc2oc(-c3ccc(Br)cc3)nc2c1	.	.
COc1c(O)cc2c(=O)oc3c(OC)c(O[C@@H]4OC[C@@H](O)[C@H](O)[C@H]4O)cc4c(=O)oc1c2c34	.	.
COc1cccc(NC(=O)N(C)C[C@@H]2Oc3ncc(/C=C/c4ccccc4)cc3C(=O)N([C@H](C)CO)C[C@@H]2C)c1	+	.
COc1ccc([N+](=O)[O-])cc1CSc1nnc(-c2ccc(NC(C)=O)cc2)n1C	.	.
CCN(CC(=O)Nc1ccc(OC)c(Cl)c1)S(=O)(=O)c1ccc2ccccc2c1	.	.
C[C@@H]1CCCCO[C@H](CN(C)C(=O)c2ccncc2)[C@@H](C)CN([C@H](C)CO)C(=O)c2cc(NS(=O)(=O)c3ccccc3)ccc2O1	.	.
CC(=O)c1cccc(N(CC(=O)Nc2c(C)cccc2C)S(C)(=O)=O)c1	.	.
SMILES	ID4 binder	mut p53 react
Oc1c(C(Nc2ccccn2)c2cccc(F)c2)cc(Cl)c2cccnc12 (stereo unspecified)	.	.
Cn1c(SCC(=O)Nc2cccc(F)c2)nnc1-c1cc2ccccc2o1	.	.
COc1ccc2[nH]c3c(OC)ncnc3c2c1	.	81
O=C(NCC(O)CO)[C@@]1(CCS(=O)(=O)c2ccccc2)N=C(c2ccc(OCCCO)cc2)O[C@H]1c1ccccc1 (stereo partly specified)	.	/
COc1ccc(-c2nc3ccccc3s2)cc1NC(=O)COc1ccc(Cl)cc1Cl	.	74
CC(C)(O[C@@H]1O[C@H](CO)[C@@H](O)[C@H](O)[C@H]1O)[C@@H]1Oc2cc3oc(=O)ccc3cc2[C@H]1O	/	.
COc1ccccc1OCC(=O)Nc1cccc(-c2nc3ccccc3s2)c1	.	67
Cc1ccc(NC(=O)CSc2nnc(-c3ccc(C(C)(C)C)cc3)o2)c(C)c1	.	.
C[C@@H]1CN([C@H](C)CO)C(=O)c2cc(NS(=O)(=O)c3ccccc3)ccc2O[C@@H](C)CCCCO[C@@H]1CN(C)C(=O)c1ccncc1	+	.
Cc1ccc2c(CC(=O)Nc3cccc([N+](=O)[O-])c3)coc2c1C	.	69
